Screen size: about 320,000 compounds; about 7,600 (2.4%) were called active. Inconclusive results (about 3%) are left out. Calls come from the whole dose curve; as a rule, active = well fitted activation curve with a large enough effect; inconclusive = small, poorly fitted or top-dose-only effect; inactive = no such curve, though single readings can be large or run the other way. The full list was thinned out, with actives kept by preference.
Test: qHTS Assay for NPC1 Promoter Activators; note: nearly all actives have a fitted effect of over 60% in size;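 for activation: reporter is driven by a mutant NPC1 promoter; % of control where 0% means no effect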
Conditions: Huh7 NPC1 promoter luciferase reporter, 24 h; series mostly up to 9.22 µM; activation: at the top concentration
Procedure, shortened: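 Compounds in DMSO were transferred onto Huh7 NPC1-luciferase reporter cells pre-incubated 2 h; after 24 h at 37 °C, Amplite reagent was dispensed and luminescence recorded 10 min later.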
Potency is the fitted concentration of half-maximal effect.

activation, inactive:
O=C(CN1CCN(S(=O)(=O)c2cccc(Cl)c2)CC1)N1CCCCC1 -1.44%
CCOC(=O)N1CCC(NC(=O)c2cnn3ccccc23)CC1 -0.0909%
CC(=O)c1ccc(NC(=O)c2cc(-c3cccs3)on2)cc1 2.09%
COCCNc1nnc(SCC(=O)NNC(=O)c2ccco2)s1 -0.171%
Cc1ccnc(NC(=O)c2ccco2)n1 1.97%
Cc1ccc(S(=O)(=O)CCC(=O)OCC(=O)NCCc2ccc(S(N)(=O)=O)cc2)cc1 0.187%
COc1ccc(S(=O)(=O)N2CCOCC2)cc1NC(=O)CC1CC2CCC1C2 (configuration not stated) -1.44%
OCC[C@H]1C[C@H](O)[C@@H](O)[C@]2(Cc3ccccc3CO2)O1 3.77%
CSc1ccc(Cl)c(C(=O)OCC(=O)N2CCNC2=O)c1 -0.987%
COc1ccc(/C=C2\CCc3ccccc3C2=O)c(OC)c1OC 17.1%
O=C1C=C(c2cc(C(F)(F)F)cc(C(F)(F)F)c2)C[C@@H](c2ccc3c(c2)OCO3)C1 -0.428%
N#Cc1ccc(CSc2nnc3ccccn23)cc1 0.241%
CC1CCCCC1NC(=O)COC(=O)Cc1ccc(Cl)cc1 (configuration not stated) -1.97%
COc1ccc(-c2noc(CNC(=O)C(C)Oc3ccccc3)n2)cc1 (configuration not stated) -2.92%
Cc1cc(C(=O)COc2ccc(Br)cc2F)c(C)n1C1CC1 15.3%
CCOc1ncccc1C(=O)Nc1ccc(S(=O)(=O)Nc2nc(C)cc(C)n2)cc1 -0.0876%
Cc1ccnc(N2C(=O)c3ccc([N+](=O)[O-])cc3C2=O)c1 -0.192%
COc1ccccc1-c1nn(Cc2ccccc2)cc1C(=O)N1CCN(c2ncccn2)CC1 -11.7%
CN(C)C1=NC[C@H](Cc2ccccc2)N1CCc1ccc(F)cc1 -6.2%
Cc1ccc(NC(=O)c2cccs2)cc1S(=O)(=O)N(C)C 1.03%
Cc1cc2nc(C)n(CCCNC(=O)Nc3ccccc3)c2cc1C -3.61%
CCOC(=O)c1sc(N)c(C#N)c1COC(=O)C1=COCCO1 2.48%
COc1cc(OC)cc(-c2nnc(N(C)C(=O)c3ccncc3)s2)c1 -5%
C=CCN1C(=O)c2ccc(C(=O)N3CCC(C(=O)OCC)CC3)cc2C1=O -3.88%
C[C@H](NC(=O)c1ccccc1Cl)C(=O)OCC(=O)N1CCN(c2ccccc2)CC1 -0.198%
Cn1nc(-c2ccccc2)c(-c2nc(-c3ccc(Cl)cc3)no2)c1Cl -7.55%
O=S(=O)(c1ccccc1)N(Cc1cccc(F)c1)c1ccccc1 -3.69%
CCOC(=O)N1CCN(C(=O)COC(=O)c2cccc(S(C)(=O)=O)c2)CC1 -11.6%
Cc1nnc(SCc2nc3ccccc3nc2C)s1 0.203%
COCCN1CCN(C(=O)c2cc(COc3ccc(F)cc3Cl)on2)CC1 0.819%
O=C1c2ccccc2C(=O)N1Cc1cc(-c2ccccc2Cl)no1 -3.22%
COc1ccc(OC)c(-c2csc(-c3cccs3)n2)c1 9.23%
COc1ccc(Cl)cc1NC(=O)CN(C)C(=O)c1cc(-c2cccs2)nn1-c1ccccc1 0.628%
COc1ccc([C@H]2CC(=O)C=C(c3ccc(CO)cc3)C2)cc1 0.356%
O=C(CN1CCCSc2ccccc21)N1CCN(S(=O)(=O)c2cccc(F)c2)CC1 -1.09%
Cc1nn(Cc2ccccc2)c(C)c1CNC(=O)c1ccc(F)c(S(=O)(=O)N2CCOCC2)c1 -9.84%
Cc1ccnc(NC(=O)CNC(=O)c2ccccc2)c1 3.23%
COc1ccccc1N1CC(C(=O)NCCN2C(=O)S/C(=C\c3cccnc3)C2=O)CC1=O (configuration not stated) -4.37%
CS(=O)(=O)n1nc(-c2ccccc2)nc1NCc1ccco1 0.536%
Cc1cc(C)cc(NC(=O)C(c2ccccc2)N2CCN(CC(=O)N3CCCC3)CC2)c1 (configuration not stated) -2.46%
CN(CC(=O)Nc1ccc(OC(F)(F)F)cc1)C(=O)C1CCC1 -1.1%
Cc1cc(C)nc(NC(=O)/C=C/c2ccc(Cl)cc2)n1 2.77%
Cc1ccc2c(c1)C1CN(C)CCC1N2S(=O)(=O)c1cccc(F)c1 (configuration not stated) 0.736%
CC1(C)NC(=O)N(CC(=O)N2CCN(S(=O)(=O)c3ccccc3F)CC2)C1=O -4.7%
O=C(NC1CCCCCC1)c1cccnc1Sc1ccc(Cl)cc1 -1.75%
O=C(CSCc1ccc(Cl)cc1)N1CCN(Cc2ccc3c(c2)OCO3)CC1 0.607%
COC(=O)c1cc(NC(=O)C2C3C=CC(C3)C2C(=O)O)cc(C(=O)OC)c1 (configuration not stated) -0.988%
Cc1nc(/N=C(\N)NC(=O)NC2CCCCC2)nc2ccccc12 -17.1%
Cc1cccc(NS(=O)(=O)c2ccc(C)c(C(=O)NCC(c3ccccc3)N(C)C)c2)c1 (configuration not stated) -5.65%
O=C(c1cc(-c2ccc(F)cc2)on1)N1CCN(c2ccc(F)cc2)CC1 -5.95%
Cc1ccnc(NC(=O)CCCOc2ccccc2)c1 -5.09%
CN(Cc1ccccc1)S(=O)(=O)c1nnc(NC(=O)c2ccccc2F)s1 1.08%

Potency, inactive:
O=C(CCNS(=O)(=O)c1ccc(Br)cc1)NCC1CCCO1 (configuration not stated)

Potency, active:
COc1ccc(NC(=S)N2N=CCC2c2ccccc2)cc1 (configuration not stated) 1.41 µM
O=c1c(-c2ccccc2)coc2cc(O)ccc12 3.16 µM
CC(=O)c1cc(C#N)c(SCC(=O)C(C)(C)C)nc1C 3.16 µM
O=C(/C=C/c1cnc2ccccc2n1)NC1CCCCCC1 3.55 µM
O=C(NC1CCCCC1)c1ccc(-c2ccc(Cl)cc2)o1 3.16 µM
CCC(=O)Nc1sc(C(=O)Nc2ccccc2)c(C)c1C(=O)OC 0.794 µM
c1ccc(-c2noc(-c3cccs3)n2)nc1 0.398 µM
CCCCOC(=O)c1[nH]c(C)c(C(=O)OC)c1C 2.82 µM
CCN(CC)C(=O)c1sc2nc(-c3ccccc3)ccc2c1N 1.58 µM
CN(C(=O)c1ccccn1)c1nnc(-c2ccccn2)s1 2.51 µM
CC(C)c1cc(C(N)=O)c(NC(=O)c2cccc(COc3ccc(Br)cc3)c2)s1 2.82 µM
O=C(Nc1ccc2c(c1)OCCO2)C1CCCN(c2ncccn2)C1 (configuration not stated) 0.398 µM
O=C(CSCc1ccccc1)N1CCc2ccccc21 2.24 µM
O=C(Nc1nnc(-c2ccccc2F)s1)c1ccccc1F 1.58 µM
